These results are taken from the supplement of paper PMC4954754.

The structures appear in SMILES notation. ± gives the uncertainty stated by the source.

In one assay the test system is HEK293T-Rex XBP1-RLuc. Briefly: XBP1-RLuc splicing reporter activation, triplicate, relative to 500 nM thapsigargin (% of thapsigargin); higher = stronger IRE1/XBP1s reporter activation. To be noted: 6.8 µM; 18 h; screen: confirmation. The procedure:
(§1)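 HEK293T-Rex cells stably expressing the ERSE-firefly luciferase (BiP promoter, ATF6-preferring) or XBP1-splicing Renilla luciferase (IRE1/XBP1s) reporter, 1536-well plates, compound at 6.8 µM for 18 hr at 37 °C; luminescence read […] and expressed as % activation = 100*(compound - median DMSO)/(median 500 nM thapsigargin - median DMSO). Primary screen was single-pass; confirmation screen in triplicate (mean ± SD).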
`CCn1c(/C(C#N)=C/c2ccc(OC)cc2)nc2ccccc21`: the “XBP1-RLuc splicing reporter activation” value is -0.629 ± 1.8.
The same measure, in the same setting: the value for `Nc1ccc2nc(-c3ccccn3)[nH]c2c1` was 18.7 ± 1.1; that for `Nc1cn(-c2ccccc2)nc1-c1cccs1` was 50.6 ± 2.8; that for `COc1cccc(C(=O)Nc2nc3ccc(C)cc3s2)c1` was 5.6 ± 0.99.
On to `N#C/C(=C\c1ccc(O)c(O)c1)C(=O)Nc1ccccc1`, for which the “XBP1-RLuc splicing reporter activation” value worked out at 13.3 ± 0.68.
On to `O=C1N/C(=C/c2ccc(O)cc2)C(=O)N1Cc1ccc(Br)cc1`, for which the “XBP1-RLuc splicing reporter activation” value was 33.3 ± 4.9.
On the same count and under the same terms, with `CNC(=O)c1ccccc1Nc1cc(NC(=O)Cc2ccc(F)c(F)c2)ncc1C(F)(F)F` the figure was 91.3 ± 2.1; with `Cc1ccc(O)c(N/C=C/C(=O)c2cccs2)c1`, 4.09 ± 1.2; with `Cc1cnc(NC(=O)c2sc3nc4c(C)cccc4cc3c2N)s1`, 32.6 ± 0.95.
Turning to `CCC(=O)N(Cc1cc2cc(C)ccc2n2nnnc12)C1CCCC1`, the “XBP1-RLuc splicing reporter activation” value worked out at 4.74 ± 0.41.
Same read-out and setting: the value for `Cc1cc(C)nc(/N=C(\N)Nc2ccc(OCc3ccc(Cl)cc3)cc2)n1` was 81.2 ± 5.9; that for `CC(=O)Oc1ccc(C(=O)OCc2ccc(Cl)cc2)cc1OC(C)=O` was 12.3 ± 2.2.
Still for that read-out and setting: with `OCCNc1nc(Nc2ccc(Cl)cc2)nc2ccccc12` the figure was 32.6 ± 2.5; with `CN(C)c1ccc(C(=NO)c2ccc(N(C)C)cc2)cc1`, 6.61 ± 1.1; with `N#CC1=C(N)Oc2c(ccc3ccccc23)C1c1ccsc1` (stereo not drawn), 9.04 ± 1.1.
Take `COc1ccc(/C=C/c2ccc3cccc(OC(C)=O)c3n2)cc1OC(C)=O`: the “XBP1-RLuc splicing reporter activation” value was determined as 6.25 ± 0.81.

A further assay concerns HEK293T-Rex ERSE-FLuc. Briefly: ERSE-FLuc reporter activation, triplicate confirmation, relative to 500 nM thapsigargin (% of thapsigargin); higher = stronger ATF6/ERSE reporter activation. To be noted: 6.8 µM; 18 h; screen: confirmation. The procedure:
as §1
The compound `Oc1ccc(-c2cn3ccccc3n2)cc1O` yielded an ERSE-FLuc reporter activation of 40 ± 5.6.
Still for that read-out and setting: with `CN1C(=O)/C(=C\c2ccc(O)c(O)c2)SC1=S` the figure was 25.2 ± 1.4; with `O=C(NCCCn1ccnc1)c1cc(-c2cccs2)on1`, 42.5 ± 6.9.
On the same count and under the same terms, the value for `O=C(c1ccccc1)c1c(O)ccc2c(C(=O)c3ccccc3)c(O)ccc12` was 39.3 ± 7.9.
On to `CCCNC(=O)c1cc(-c2ccc(F)cc2)on1`, for which the ERSE-FLuc reporter activation is 42 ± 5.5.
Still for that read-out and setting: with `CC(C)c1ccc(/C=N\NC(=O)c2ccccc2)cc1` the figure was 27.4 ± 3.1.
The compound `CCCCNC(=O)c1cc(-c2cccs2)on1` yielded an ERSE-FLuc reporter activation of 65.1 ± 6.3.
Still for that read-out and setting: with `Cn1cccc1/C=C1/SC(=Nc2ccccc2)NC1=O` the figure was 37.4 ± 1.9.
Same read-out and setting: with `O=C(/C=C/c1ccco1)Nc1ccc(Br)cc1Cl` the figure was 25.5 ± 1.6; with `Cc1ccc(O)c(NC(=O)CSc2n[nH]c(C)c2[N+](=O)[O-])c1`, 52.5 ± 14; with `O=C(/C=C/c1ccccc1)Nc1ccc(Br)cn1`, 27.6 ± 6.8.
In the case of `Cc1ccc(O)c(-c2cc(-c3ccc(F)cc3)n[nH]2)c1`, the ERSE-FLuc reporter activation was 25.5 ± 7.2.
On the same count and under the same terms, the value for `O=C(N/N=C\c1ccccc1[N+](=O)[O-])c1[nH]nc2c1CCc1ccccc1-2` was 31.4 ± 3; that for `COc1cccc(C(=O)/C=C/Nc2cc(C)ccc2O)c1` was 116 ± 7.9; that for `C(=C\c1ccccc1)/C=N/Nc1nc2ccccc2[nH]1` was 27.2 ± 3.8.
Still for that read-out and setting: with `Cc1ccc(O)c(NC(=O)CSc2ccccc2)c1` the figure was 51.1 ± 12; with `CC(Oc1ccc(Cl)cc1Cl)C(=O)NNC(=O)c1ccc(O)c(O)c1` (stereo not drawn), 28.5 ± 5.5; with `COc1ccc(C2C=C3Oc4ccccc4N=C3NN2)cc1` (stereo not drawn), 29 ± 3.5.
In the case of `Nc1ccc2nc(/C=C/c3ccco3)[nH]c2c1`, the ERSE-FLuc reporter activation amounted to 40.9 ± 9.5.
With `CN(C)c1ccc(/C=C/C(=O)NC(=O)c2ccccc2OC(=O)c2ccccc2)cc1`, the ERSE-FLuc reporter activation is 26.9 ± 8.8.
Still for that read-out and setting: the value for `O=c1cc(-c2ccc(O)c(O)c2)oc2ccccc12` was 42.2 ± 12.
On the same count and under the same terms, with `CCn1c(/C(C#N)=C/c2ccc(OC)cc2)nc2ccccc21` the figure was 27.2 ± 7.1.
Still for that read-out and setting: with `Nc1ccc2nc(-c3ccccn3)[nH]c2c1` the figure was 26.8 ± 9.3; with `Nc1cn(-c2ccccc2)nc1-c1cccs1`, 28.6 ± 6.5; with `COc1cccc(C(=O)Nc2nc3ccc(C)cc3s2)c1`, 32.2 ± 7.2.
For the compound `N#C/C(=C\c1ccc(O)c(O)c1)C(=O)Nc1ccccc1`, the ERSE-FLuc reporter activation was 29.5 ± 5.4.
`O=C1N/C(=C/c2ccc(O)cc2)C(=O)N1Cc1ccc(Br)cc1` yielded an ERSE-FLuc reporter activation of 37.1 ± 3.6.
The same measure, in the same setting: the value for `CNC(=O)c1ccccc1Nc1cc(NC(=O)Cc2ccc(F)c(F)c2)ncc1C(F)(F)F` was 54.6 ± 9.
On the same count and under the same terms, with `Cc1ccc(O)c(N/C=C/C(=O)c2cccs2)c1` the figure was 62.1 ± 12; with `Cc1cnc(NC(=O)c2sc3nc4c(C)cccc4cc3c2N)s1`, 28.6 ± 7.1.
In turn, `CCC(=O)N(Cc1cc2cc(C)ccc2n2nnnc12)C1CCCC1` gave an ERSE-FLuc reporter activation of 33.5 ± 2.4.
Same read-out and setting: with `Cc1cc(C)nc(/N=C(\N)Nc2ccc(OCc3ccc(Cl)cc3)cc2)n1` the figure was 59.7 ± 14; with `CC(=O)Oc1ccc(C(=O)OCc2ccc(Cl)cc2)cc1OC(C)=O`, 35.9 ± 4.4.
Same read-out and setting: the value for `OCCNc1nc(Nc2ccc(Cl)cc2)nc2ccccc12` was 67.9 ± 10.
On to `CN(C)c1ccc(C(=NO)c2ccc(N(C)C)cc2)cc1`, for which the ERSE-FLuc reporter activation came out at 28 ± 6.5.
The same measure, in the same setting: the value for `N#CC1=C(N)Oc2c(ccc3ccccc23)C1c1ccsc1` (stereo not drawn) was 25.8 ± 2.7; that for `COc1ccc(/C=C/c2ccc3cccc(OC(C)=O)c3n2)cc1OC(C)=O` was 39.7 ± 5.5.
